# PubChem BioAssay (NCI)
# The panel holds about 83,000 compounds, 20% with a hit somewhere; the sample as a whole holds those more often.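 Assay: single dose, 48 h. Readout: percent growth (0 = no net growth; negative = cell death). Active: <10.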 A number with no mark means an inactive call. Activity calls are given as the source filed them.
# Tested on: IGROV1 ovarian
# Assay: NCI-60 one-dose screen, 48 h (100 = growth as untreated, 0 = no growth, -100 = all killed)
# Settings: 10 µM unless noted
row,SMILES,growth
1,Cc1cc(=O)oc2cc(Oc3nc(-c4ccccc4)cn4c(-c5ccccc5)cnc34)ccc12,83.7%
2,Cc1ccc2c(n1)C[C@H](C(C)(C)O)CC[C@H]2C,104%
3,Nc1nc(N)c2c(n1)NC(c1cccc(Nc3ccnc4cc(C(F)(F)F)ccc34)c1)CC(c1ccc(Cl)cc1)=N2 (stereo not given),52.9%
4,C(CCCSC1=NCCN1)CCSC1=NCCN1,101%
5,O=S(=O)(Nc1ccc(Br)cc1)c1ccc(-c2cnc(C3CC3)o2)cc1,36.1%
6,Nc1n[nH]c2cccc(C#Cc3cccc(C(=O)Nc4ccc(Cl)c(C(F)(F)F)c4)c3)c12,35.8%
7,NC(=N\N=C/c1ccc(Cl)cc1Cl)/C(N)=N\N=C/c1ccc(Cl)cc1Cl,15.8%
8,COc1cc(C(=O)/C=C/c2c(-c3cccs3)nc3sc(C)cn23)cc(OC)c1OC,9.6% (active)
9,Nc1nc(=O)n([C@H]2CC=C(CO)O2)cc1F,95.2%
10,COc1ccc(Nc2nccc(Nc3ccc4[nH]ncc4c3)n2)cc1,50.6%
11,Cc1[nH]c(C(=O)Nc2ccccc2OC2CCNC2)c(Cl)c1Cl (stereo not given),66.5%
12,CCN1CCN(CCOc2ccc(CNc3ccc4nc(CCC5CCCCC5)[nH]c4c3)cc2)CC1,40.9%
13,O=C1NCCS(=O)(=O)/C1=C\C=C\c1cccc(C(F)(F)F)c1,35.5%
14,CCCCCCCCCCCCCC[n+]1ccc2c(C)c3c(c(C)c2c1)c1cc(O)ccc1n3CC,-75.6% (active)
15,CCCc1cc(CCC)n2nc(N)nc2n1,126%
16,O=S(=O)(c1ccc(NCSc2nc3ccccc3s2)cc1)c1ccc(NCSc2nc3ccccc3s2)cc1,97%
17,COc1cc(/C=C2\CN(S(=O)(=O)c3ccc(C)cc3)C/C(=C\c3cc(CN4CCCC4)c(O)c(OC)c3)C2=O)cc(CN2CCCC2)c1O,-20.1% (active)
18,Cc1cccc(CN(Nc2ccccc2)c2ccccc2)n1,127%
19,O=C(NS(=O)(=O)c1ccccc1)n1cc(-c2ccncc2)c(-c2cc(O)cc(Cl)c2)n1,99.4%
20,CCCCN(CCC#N)C(N)=O,100%

row,SMILES,growth
1,CCOC(=O)/C(=C/c1ccc([N+](=O)[O-])cc1)C(=O)c1ccccc1,42.5%
2,N#Cc1c(-c2ccc(F)cc2)cc(-c2cccc(Cl)c2)[nH]c1=O,62.8%
3,O=C(Nc1cccc(Cn2c(=O)[nH]c3ccc(Oc4ncccn4)cc3c2=O)c1)c1cccc(Cl)c1,62.4%
4,O=C1c2c(c3c4cccnc4[nH]c3c3ccc4ccccc4c23)C(=O)N1O,38%
5,COC(=O)c1nc(-c2ccccc2)oc1S(=O)(=O)N1CCN(c2ccc(OC)cc2)CC1,71.7%
6,O=C1c2ccccc2-c2c1c1ccncc1c(=O)n2CCCn1ccnc1,44.9%
7,COc1cc(-c2c(-c3ccccc3)c[nH]c2C(=O)NCCCO)c(OC)c2c1OCO2,107%
8,C=C(C)Cn1c(SCC(=O)c2cccs2)nc2sc3c(c2c1=O)CCCC3,55.1%
9,CNC1=C([N+](=O)[O-])C(c2ccc(OC)cc2)C(C#N)=C(c2ccc[nH]2)O1 (stereo not given),104%
10,Cn1cc(-c2nc(-c3c[nH]c4c(Cl)nccc34)cs2)c2ccccc21,105%
11,N/C(=N\c1nc2ccccc2s1)NC(=O)Nc1ccccc1,58.8%
12,C#Cc1ccc(NC(=O)Cc2ccc(/C=C/C(=O)c3nccn3C)cc2)cc1,52.8%
13,Cc1cc2c(C(C)C)c(O)c(O)c(/C=N/O)c2c(O)c1-c1c(C)cc2c(C(C)C)c(O)c(O)c(/C=N/O)c2c1O,38.5%
14,O=C(Nc1ccc2[nH]ncc2c1)c1csc(Nc2ccccc2)n1,54.9%
15,COC(=O)c1nc(-c2ccccc2)oc1S(=O)(=O)NCC(c1ccc(Cl)cc1)N1CCCCC1 (stereo not given),56.5%
16,O=C(Nc1ccc(Oc2cccc(F)c2)c(Cl)c1)c1cnccn1,40.5%
17,COc1ccc(Nc2nc(Nc3cc(C)[nH]n3)c3cc(OC)c(OC)cc3n2)cc1,-88.8% [20 µM] (active)
18,COC(=O)c1cc(-c2ccc(OC)c(OC)c2)[nH]c1N/N=C/c1c(Cl)cccc1Cl,42.4%
19,CC(C)=CCC[C@](C)(O)C1CC[C@]2(C)[C@@H]1CC[C@@H]1[C@@]3(C)CC/C(=N\OCCC#N)C(C)(C)[C@@H]3CC[C@]12C (stereo not given in full),97.4%
20,N#C/C(=C\c1cccc2cnccc12)N1N=NC2C=CC=CC21 (stereo not given),27.9%

# Tested on: OVCAR-3 ovarian
# Assay: as above
# Settings: 10 µM unless noted
row,SMILES,growth
1,Cc1cc(=O)oc2cc(Oc3nc(-c4ccccc4)cn4c(-c5ccccc5)cnc34)ccc12,76.6%
2,Cc1ccc2c(n1)C[C@H](C(C)(C)O)CC[C@H]2C,113%
3,Nc1nc(N)c2c(n1)NC(c1cccc(Nc3ccnc4cc(C(F)(F)F)ccc34)c1)CC(c1ccc(Cl)cc1)=N2 (stereo not given),26.6%
4,C(CCCSC1=NCCN1)CCSC1=NCCN1,107%
5,O=S(=O)(Nc1ccc(Br)cc1)c1ccc(-c2cnc(C3CC3)o2)cc1,-7.12% (active)
6,Nc1n[nH]c2cccc(C#Cc3cccc(C(=O)Nc4ccc(Cl)c(C(F)(F)F)c4)c3)c12,81.6%
7,NC(=N\N=C/c1ccc(Cl)cc1Cl)/C(N)=N\N=C/c1ccc(Cl)cc1Cl,21.5%
8,COc1cc(C(=O)/C=C/c2c(-c3cccs3)nc3sc(C)cn23)cc(OC)c1OC,-8.57% (active)
9,Nc1nc(=O)n([C@H]2CC=C(CO)O2)cc1F,104%
10,COc1ccc(Nc2nccc(Nc3ccc4[nH]ncc4c3)n2)cc1,48.9%
11,Cc1[nH]c(C(=O)Nc2ccccc2OC2CCNC2)c(Cl)c1Cl (stereo not given),84.5%
12,CCN1CCN(CCOc2ccc(CNc3ccc4nc(CCC5CCCCC5)[nH]c4c3)cc2)CC1,27.8%
13,O=C1NCCS(=O)(=O)/C1=C\C=C\c1cccc(C(F)(F)F)c1,22.2%
14,CCCCCCCCCCCCCC[n+]1ccc2c(C)c3c(c(C)c2c1)c1cc(O)ccc1n3CC,-95.3% (active)
15,CCCc1cc(CCC)n2nc(N)nc2n1,121%
16,O=S(=O)(c1ccc(NCSc2nc3ccccc3s2)cc1)c1ccc(NCSc2nc3ccccc3s2)cc1,97.7%
17,COc1cc(/C=C2\CN(S(=O)(=O)c3ccc(C)cc3)C/C(=C\c3cc(CN4CCCC4)c(O)c(OC)c3)C2=O)cc(CN2CCCC2)c1O,-27.8% (active)
18,Cc1cccc(CN(Nc2ccccc2)c2ccccc2)n1,99.5%
19,O=C(NS(=O)(=O)c1ccccc1)n1cc(-c2ccncc2)c(-c2cc(O)cc(Cl)c2)n1,108%
20,CCCCN(CCC#N)C(N)=O,89.7%

row,SMILES,growth
1,CCOC(=O)/C(=C/c1ccc([N+](=O)[O-])cc1)C(=O)c1ccccc1,58.4%
2,N#Cc1c(-c2ccc(F)cc2)cc(-c2cccc(Cl)c2)[nH]c1=O,7.21% (active)
3,O=C(Nc1cccc(Cn2c(=O)[nH]c3ccc(Oc4ncccn4)cc3c2=O)c1)c1cccc(Cl)c1,67.6%
4,O=C1c2c(c3c4cccnc4[nH]c3c3ccc4ccccc4c23)C(=O)N1O,14.4%
5,COC(=O)c1nc(-c2ccccc2)oc1S(=O)(=O)N1CCN(c2ccc(OC)cc2)CC1,45.4%
6,O=C1c2ccccc2-c2c1c1ccncc1c(=O)n2CCCn1ccnc1,67.1%
7,COc1cc(-c2c(-c3ccccc3)c[nH]c2C(=O)NCCCO)c(OC)c2c1OCO2,111%
8,C=C(C)Cn1c(SCC(=O)c2cccs2)nc2sc3c(c2c1=O)CCCC3,64.5%
9,CNC1=C([N+](=O)[O-])C(c2ccc(OC)cc2)C(C#N)=C(c2ccc[nH]2)O1 (stereo not given),107%
10,Cn1cc(-c2nc(-c3c[nH]c4c(Cl)nccc34)cs2)c2ccccc21,107%
11,N/C(=N\c1nc2ccccc2s1)NC(=O)Nc1ccccc1,28.4%
12,C#Cc1ccc(NC(=O)Cc2ccc(/C=C/C(=O)c3nccn3C)cc2)cc1,12%
13,Cc1cc2c(C(C)C)c(O)c(O)c(/C=N/O)c2c(O)c1-c1c(C)cc2c(C(C)C)c(O)c(O)c(/C=N/O)c2c1O,25.6%
14,O=C(Nc1ccc2[nH]ncc2c1)c1csc(Nc2ccccc2)n1,13.1%
15,COC(=O)c1nc(-c2ccccc2)oc1S(=O)(=O)NCC(c1ccc(Cl)cc1)N1CCCCC1 (stereo not given),57.5%
16,O=C(Nc1ccc(Oc2cccc(F)c2)c(Cl)c1)c1cnccn1,-17.8% (active)
17,COc1ccc(Nc2nc(Nc3cc(C)[nH]n3)c3cc(OC)c(OC)cc3n2)cc1,-63.1% [20 µM] (active)
18,COC(=O)c1cc(-c2ccc(OC)c(OC)c2)[nH]c1N/N=C/c1c(Cl)cccc1Cl,-19.2% (active)
19,CC(C)=CCC[C@](C)(O)C1CC[C@]2(C)[C@@H]1CC[C@@H]1[C@@]3(C)CC/C(=N\OCCC#N)C(C)(C)[C@@H]3CC[C@]12C (stereo not given in full),93.2%
20,N#C/C(=C\c1cccc2cnccc12)N1N=NC2C=CC=CC21 (stereo not given),6.92% (active)
